Measured values from PubChem BioAssay (Tox21).
Inconclusive results are not listed. Calls of active or inactive are those of the source. Unless noted, the call rests on the fitted dose curve.

Assays:
[1] = Nuclear factor erythroid 2-related factor 2/antioxidant responsive element (Nrf2/ARE) small molecule agonists: luciferase reporter gene qHTS assay in human keratinocytes (AID 1919969); further: nearly all actives have a fitted effect of over 35% in size; further: potency means the concentration at half of the fitted maximal effect
[2] = molecular target: Gonadotropin-releasing hormone receptor (Homo sapiens) (UniProt P30968); assay: Human gonadotropin-releasing hormone receptor (GnRHR) small molecule agonists, calcium flux assay in GnRHR-HEK293 cells (AID 1920063); further: nearly all actives have a fitted effect of over 35% in size
Method in brief: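 Agonist mode: compounds at 15 concentrations, in triplicate, went onto calcium dye-loaded GnRHR-HEK293 cells. Intracellular calcium was then followed as 480/540 nm fluorescence at 1 s intervals over 3 min.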

[3] = molecular target: KiSS-1 receptor (Homo sapiens) (UniProt Q969F8); assay: Human kisspeptin (KISS1R) small molecule agonists, calcium flux assay in KISS1R-HEK293 cells (AID 1920064; active means well fitted activation curve with a large enough effect in the repeat runs)
Method in brief: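 Agonist mode: intracellular calcium rise tracked at 1 s intervals over 3 min (480/540 nm) immediately after compound addition to dye-loaded KISS1R-HEK293 stable cells. Each compound tested at 15 concentrations in triplicate.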

[4] = G protein-coupled receptor (GPCR) small molecule agonists, calcium flux assay: HEK293 wild type cell line counter screen (AID 1920065)
Method in brief: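 Calcium flux counter screen: compound added in agonist mode at 15 concentrations in triplicate to dye-loaded parental HEK293 cells. Fluorescence (480/540) read kinetically for 3 min; ATP served as positive control.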

[5] = p53 small molecule agonists, cell-based qHTS assay with human liver microsomes (AID 1963577); further: potency means the concentration at half of the fitted maximal effect;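 on activation: p53 response element beta-lactamase reporter cells with liver microsomes plus NADPH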
Method in brief: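 16 h, 37 C exposure of p53RE-bla cells to compounds with human liver microsomes and NADPH (0.5 mg/mL final each); detection via LiveBLAzer mixture, 2 h dark at room temperature.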

[6] = p53 small molecule agonists, cell-based qHTS assay with human liver microsomes: qHTS cell viability counter screen (AID 1963579); further: nearly all actives have a fitted effect of over 45% in size
Method in brief: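 In this multiplexed counter screen, the reporter plates were subsequently treated with CellTiter-Glo so that cell viability, reflected by luminescence, could be recorded for p53RE-bla cells dosed 16 h with compounds under microsomal activation (HLM and NADPH).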

[7] = p53 small molecule agonists, cell-based qHTS assay with rat liver microsomes: qHTS cell viability counter screen (AID 1963580); further: nearly all actives have a fitted effect of over 45% in size
Method in brief: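 After the beta-lactamase ratio was read, CellTiter-Glo was added to the same wells and luminescence measured at 30 min; cells had been treated 16 h at 37 C with compounds, rat liver microsomes and NADPH (0.5 mg/mL final each).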

[8] = p53 small molecule agonists, cell-based qHTS assay: qHTS cell viability counter screen (AID 1963581); further: nearly all actives have a fitted effect of over 45% in size
Method in brief: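 Counter screen read by CellTiter-Glo luminescence (ATP content, 30 min at room temperature), run in the same wells as the beta-lactamase reporter read. HCT-116 p53RE-bla cells saw compounds for 16 h at 37 C.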

[9] = p53 small molecule agonists, cell-based qHTS assay (AID 1963582; active means well fitted activation curve with a large enough effect in the signal ratio in the repeat runs, not every such curve was filed as active; the % refers to the signal ratio)
Method in brief: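 Read-out is beta-lactamase FRET fluorescence after 2 h at room temperature with LiveBLAzer B/G substrate. p53 response element-bla cells were treated 16 h at 37 C with compounds in DMSO, added 5 h after seeding.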

[10] = molecular target: 5-hydroxytryptamine receptor 2A (Homo sapiens) (UniProt P28223); assay: 5-hydroxytryptamine receptor 2A (HTR2A) small molecule antagonists, cell-based qHTS assay (AID 1963586); further: nearly all actives have a fitted effect of over 45% in size
Method in brief: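 CHO cells stably expressing human HTR2A were plated for 18 h at 37 C, then loaded with calcium dye for 1 h. Compounds were preincubated 5 min at room temperature before DOI (4 nM solution) was added. Kinetic fluorescence was read for 3 min.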

[11] = molecular target: 5-hydroxytryptamine receptor 2A (Homo sapiens) (UniProt P28223); assay: 5-hydroxytryptamine receptor 2A (HTR2A) small molecule agonists, cell-based qHTS assay (AID 1963587); further: nearly all actives have a fitted effect of over 30% in size
Method in brief: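 CHO cells stably expressing human HTR2A, plated 18 h, loaded with calcium dye 1 h at 37 C. Agonist mode: compounds added and intracellular calcium fluorescence recorded kinetically for 2 min at 1 sec intervals.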

[12] = molecular target: Muscarinic acetylcholine receptor M1 (Homo sapiens) (UniProt P11229); assay: Cholinergic receptor muscarinic 1 (CHRM1) small molecule antagonists, cell-based qHTS assay (AID 1963588); further: nearly all actives have a fitted effect of over 40% in size; further: potency means the concentration at half of the fitted maximal effect
Method in brief: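 Compounds were tested at 15 concentrations in three independent runs. Dye-loaded CHRM1-CHO cells were exposed 5 min at room temperature before stimulation by acetylcholine added at 50nM. Intracellular calcium was read kinetically on FDSS for 3 min.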

[13] = molecular target: Muscarinic acetylcholine receptor M1 (Homo sapiens) (UniProt P11229); assay: Cholinergic receptor muscarinic 1 (CHRM1) small molecule agonists, cell-based qHTS assay (AID 1963589); further: nearly all actives have a fitted effect of over 35% in size
Method in brief: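 Agonist-mode calcium-flux screen: compounds at 15 concentrations, three independent runs, were pin-transferred onto dye-loaded human CHRM1-CHO cells. Fluorescence was then recorded kinetically every second over minutes.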

[14] = cAMP Responsive Elements (CRE) small molecule antagonists, cell-based qHTS assay (AID 1963591; active means well fitted inhibition curve with a large enough effect in the signal ratio in the repeat runs, not every such curve was filed as active; the % refers to the signal ratio)
Method in brief: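 Antagonist mode: compounds are added alongside the adenylyl cyclase activator NKH477 (0.25 uM final) to CRE-bla HEK293T cells for 3 h. LiveBLAzer FRET substrate, 2 h at room temperature, reports bla expression.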

[15] = molecular target: Beta-2 adrenergic receptor (Homo sapiens) (UniProt P07550); assay: Adrenergic beta2 receptor (ADRB2) small molecule antagonists, cell-based qHTS assay (AID 1963592); further: series mostly up to about 92 µM; nearly all actives have a fitted effect of over 50% in size
Method in brief: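 Assay format: CHO-ADRB2 cells, 18-20hr seeding at 37C/5% CO2, then compound plus 1nM isoproterenol agonist mix for 0.5hr RT. Homogeneous time-resolved fluorescence cAMP detection after 1hr, expressed as 665/615 nm ratio.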

[16] = molecular target: D(2) dopamine receptor (Homo sapiens) (UniProt P14416); assay: Dopamine D2 receptor (DRD2) small molecule agonists, cell-based qHTS assay (AID 1963594); further: nearly all actives have a fitted effect of over 35% in size
Method in brief: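 HEK293 cells stably expressing human DRD2, pre-treated with PDE inhibitor Ro20-1724 (0.1 mM final) and compound 10 min at room temperature, then stimulated with NKH477 (200nM […]) for 30 min. cAMP read by HTRF (665/620 nm).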

[17] = molecular target: D(2) dopamine receptor (Homo sapiens) (UniProt P14416); assay: Dopamine D2 receptor (DRD2) small molecule antagonists, cell-based qHTS assay (AID 1963595; active means well fitted inhibition curve with a large enough effect in the signal ratio in the repeat runs, with a control signal flat; the % refers to the signal ratio)
Method in brief: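 DRD2-HEK293; 0.1 mM Ro20-1724; cpd 10 min RT; NKH477 200 nM + quinpirole 12 nM, 30 min RT; HTRF cAMP (cAMP-d2/anti-cAMP cryptate), 665/620 nm ratio after 1 h.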

[18] = cAMP Responsive Elements (CRE) small molecule agonists, cell-based qHTS assay (AID 1963590)
Method in brief: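 Agonist mode: compound added to CRE-bla HEK 293T cells (2,000/well, 18 h after plating) for 3 h at 37 C/5% CO2. Reporter activity detected via FRET beta-lactamase substrate, 2 h room-temperature loading.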

[19] = molecular target: Beta-2 adrenergic receptor (Homo sapiens) (UniProt P07550); assay: Adrenergic beta2 receptor (ADRB2) small molecule agonists, cell-based qHTS assay (AID 1963593);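 further: CHO cells stably overexpressing human ADRB2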
Method in brief: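 CHO cells stably over-expressing ADRB2 were plated overnight at 37C, then dosed with compounds plus a stimulation mix containing 100uM IBMX and 25uM Ro-20-1724 for 0.5hr at room temperature. cAMP was measured by HTRF competition, 1hr.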

[20] = p53 small molecule agonists, cell-based qHTS assay with rat liver microsomes (AID 1963578)
Method in brief: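 With rat liver microsomes and NADPH present (0.5 mg/mL final each), p53RE-bla cells are treated with compound for 16 h at 37 C. LiveBLAzer detection mixture is then applied for 2 h at room temperature in the dark.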

Measured: Potency

D(2) dopamine receptor (Homo sapiens), sequence (P14416 whole entry, looked up): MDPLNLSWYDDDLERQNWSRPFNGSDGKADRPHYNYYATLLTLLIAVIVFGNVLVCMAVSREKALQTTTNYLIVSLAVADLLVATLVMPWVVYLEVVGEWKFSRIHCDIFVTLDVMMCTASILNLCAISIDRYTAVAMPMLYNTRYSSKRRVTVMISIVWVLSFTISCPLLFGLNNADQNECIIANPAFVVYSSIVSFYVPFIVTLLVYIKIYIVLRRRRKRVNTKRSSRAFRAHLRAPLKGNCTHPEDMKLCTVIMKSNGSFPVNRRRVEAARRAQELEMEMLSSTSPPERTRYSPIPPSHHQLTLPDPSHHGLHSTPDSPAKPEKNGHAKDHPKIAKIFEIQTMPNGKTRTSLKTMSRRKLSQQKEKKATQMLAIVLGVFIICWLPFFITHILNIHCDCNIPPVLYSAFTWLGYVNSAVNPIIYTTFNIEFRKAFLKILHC
KiSS-1 receptor (Homo sapiens), sequence (Q969F8 whole entry, looked up): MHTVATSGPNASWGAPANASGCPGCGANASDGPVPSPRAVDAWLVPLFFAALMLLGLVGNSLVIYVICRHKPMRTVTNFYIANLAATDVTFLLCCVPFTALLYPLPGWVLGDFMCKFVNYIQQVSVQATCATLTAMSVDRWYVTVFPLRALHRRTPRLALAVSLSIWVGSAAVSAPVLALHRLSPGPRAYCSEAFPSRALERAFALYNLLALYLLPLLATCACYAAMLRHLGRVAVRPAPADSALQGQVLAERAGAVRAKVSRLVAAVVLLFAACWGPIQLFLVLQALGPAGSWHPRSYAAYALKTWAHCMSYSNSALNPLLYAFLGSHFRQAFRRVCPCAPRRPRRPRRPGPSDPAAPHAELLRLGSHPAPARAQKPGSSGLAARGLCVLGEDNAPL
Muscarinic acetylcholine receptor M1 (Homo sapiens), sequence (P11229 whole entry, looked up): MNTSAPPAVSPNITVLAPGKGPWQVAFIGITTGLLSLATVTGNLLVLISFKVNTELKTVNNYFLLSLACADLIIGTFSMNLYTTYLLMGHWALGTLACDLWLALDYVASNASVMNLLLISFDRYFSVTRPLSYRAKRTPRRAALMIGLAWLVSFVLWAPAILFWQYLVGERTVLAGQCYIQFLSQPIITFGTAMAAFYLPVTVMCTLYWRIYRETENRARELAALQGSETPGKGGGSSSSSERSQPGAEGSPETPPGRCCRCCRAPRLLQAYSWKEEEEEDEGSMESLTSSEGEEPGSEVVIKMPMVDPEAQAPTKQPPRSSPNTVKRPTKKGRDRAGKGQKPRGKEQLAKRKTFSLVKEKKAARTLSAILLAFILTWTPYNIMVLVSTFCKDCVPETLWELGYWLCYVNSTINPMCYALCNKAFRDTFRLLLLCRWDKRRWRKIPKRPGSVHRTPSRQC
Gonadotropin-releasing hormone receptor (Homo sapiens), sequence (P30968 whole entry, looked up): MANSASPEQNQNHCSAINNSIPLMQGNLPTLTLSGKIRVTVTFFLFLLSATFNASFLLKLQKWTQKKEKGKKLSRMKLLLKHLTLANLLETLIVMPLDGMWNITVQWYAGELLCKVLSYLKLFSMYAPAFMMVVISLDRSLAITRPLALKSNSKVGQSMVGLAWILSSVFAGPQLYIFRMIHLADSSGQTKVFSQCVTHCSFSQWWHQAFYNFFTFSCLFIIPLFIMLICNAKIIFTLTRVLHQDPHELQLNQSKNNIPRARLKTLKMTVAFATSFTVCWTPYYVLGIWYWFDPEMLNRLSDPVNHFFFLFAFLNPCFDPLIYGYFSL
Beta-2 adrenergic receptor (Homo sapiens), sequence (P07550 whole entry, looked up): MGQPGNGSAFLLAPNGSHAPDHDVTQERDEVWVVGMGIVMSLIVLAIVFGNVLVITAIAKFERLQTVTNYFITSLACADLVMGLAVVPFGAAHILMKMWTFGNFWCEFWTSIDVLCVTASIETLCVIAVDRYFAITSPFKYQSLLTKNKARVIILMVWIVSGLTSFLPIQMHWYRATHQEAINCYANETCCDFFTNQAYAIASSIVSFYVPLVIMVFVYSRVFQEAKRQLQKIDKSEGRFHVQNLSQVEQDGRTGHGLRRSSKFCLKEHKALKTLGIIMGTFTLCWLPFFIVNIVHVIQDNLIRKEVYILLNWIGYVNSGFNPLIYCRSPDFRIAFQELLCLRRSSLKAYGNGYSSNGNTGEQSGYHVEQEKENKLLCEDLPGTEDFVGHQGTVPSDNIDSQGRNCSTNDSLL
5-hydroxytryptamine receptor 2A (Homo sapiens), sequence (P28223 whole entry, looked up): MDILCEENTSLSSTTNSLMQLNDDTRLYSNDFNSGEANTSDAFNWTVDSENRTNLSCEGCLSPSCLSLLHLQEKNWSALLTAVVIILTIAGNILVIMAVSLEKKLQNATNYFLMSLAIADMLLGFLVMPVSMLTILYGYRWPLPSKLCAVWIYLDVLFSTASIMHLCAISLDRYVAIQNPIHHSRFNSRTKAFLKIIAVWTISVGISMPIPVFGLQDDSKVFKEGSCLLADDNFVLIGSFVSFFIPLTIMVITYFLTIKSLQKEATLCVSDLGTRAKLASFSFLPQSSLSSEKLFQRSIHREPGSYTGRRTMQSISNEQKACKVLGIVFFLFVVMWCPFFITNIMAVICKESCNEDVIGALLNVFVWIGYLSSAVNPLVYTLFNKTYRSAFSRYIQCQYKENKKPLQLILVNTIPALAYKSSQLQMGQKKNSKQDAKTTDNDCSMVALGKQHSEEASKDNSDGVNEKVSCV

Cc1cc(C)cc(OP(=O)(Oc2cc(C)cc(C)c2)Oc2cc(C)cc(C)c2)c1
not listed: [18] | [19] | [20]
inactive: all other assays above

COP(=S)(OC)Oc1c(Cl)cc(C)cc1Cl
active: [5] 9.13 µM
not listed: [12] | [20]
inactive: all other assays above

CN(C)C(=O)Oc1cc(OC(=O)N(C)C)cc(C(O)CNC(C)(C)C)c1 (configuration not stated)
not listed: [5] | [10] | [11] | [12] | [13] | [16] | [18]
inactive: all other assays above

CCC(C)(C)C(=O)OC1=C(c2ccc(Cl)cc2Cl)C(=O)OC12CCCCC2
active: [1] 9.69 µM
not listed: [5] | [8] | [14] | [15] | [16] | [18]
inactive: all other assays above

C=CC[C@]1(O)CC[C@H]2[C@@H]3CCC4=CC(=O)CCC4=C3C=C[C@@]21C
not listed: [8] | [12] | [14] | [17] | [18] | [19] | [20]
inactive: all other assays above

O=NN1CCNCC1
active: [1] 76.1 µM
not listed: [6] | [8] | [16] | [19]
inactive: all other assays above

Cc1nc(N)nc(N)n1
not listed: [10] | [17] | [19] | [20]
inactive: all other assays above

CC(=O)C(Cl)C(=O)N(C)C (configuration not stated)
active: [1] 68.6 µM
not listed: [6] | [18] | [20]
inactive: all other assays above

CC(=O)[C@H]1CC[C@H]2[C@@H]3CC[C@H]4C[C@H](O)CC[C@]4(C)[C@H]3C(=O)C[C@]12C
not listed: [6] | [14] | [15] | [20]
inactive: all other assays above

CCCOCC(=Nc1ccc(Cl)cc1C(F)(F)F)n1ccnc1
inactive: [2] | [3] | [4] | [5] | [20] | [6] | [15] | [19]
active: [1] 27.3 µM

CCOP(=O)(OCC)O/C(=C/Cl)c1ccc(Cl)cc1Cl
active: [5] 2.57 µM
not listed: [6] | [9] | [10] | [14] | [18] | [20]
inactive: all other assays above

C=C(C)CN(CC)c1c([N+](=O)[O-])cc(C(F)(F)F)cc1[N+](=O)[O-]
active: [1] 54.5 µM
not listed: [13] | [19] | [20]
inactive: all other assays above

ClC(Br)Br
not listed: [5] | [9] | [10] | [17]
inactive: all other assays above

Oc1cc(Cl)c(Cl)c(Cl)c1
active: [1] 65 µM
not listed: [6] | [9] | [13] | [18] | [19]
inactive: all other assays above

OC(c1ccc(Cl)cc1)(c1ccc(Cl)cc1)c1cccnc1
active: [12] 16.8 µM
not listed: [7] | [8] | [9] | [10] | [17] | [19]
inactive: all other assays above

CC(=O)c1cc(C(C)(C)C)cc2c1CCC2(C)C
not listed: [9] | [13] | [20]
inactive: all other assays above
